Reference: PubChem BioAssay
Results with a measured potency or affinity are listed apart. A number with no mark means an inactive call. How the calls were made is not given here.

Experiment: A2780 cell killing – plate reader, dry powder samples, cytotoxicity control, dose response (AID 743046);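 further: 0% = neutral control wells and -100% = cytotoxic reference compound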
Details: A2780 ovarian cancer cytotoxicity; series mostly up to 35 µM; activity change, negative = cytotoxicity: at the top concentration

SMILES | activity change, negative = cytotoxicity
C[C@@H]1CCCCO[C@@H](CN(C)Cc2ccc(C(F)(F)F)cc2)[C@H](C)CN([C@@H](C)CO)C(=O)c2cc(NS(=O)(=O)c3ccccc3)ccc2O1 | 11.6%
O=C(C[C@H]1C[C@@H]2c3cc(NC(=O)Nc4ccc(C(F)(F)F)cc4)ccc3O[C@@H]2[C@@H](CO)O1)NCCc1ccccc1 | 5.66%
C[C@@H]1CN([C@@H](C)CO)C(=O)c2cc(NC(=O)c3ccccc3)ccc2O[C@@H](C)CCCCO[C@H]1CN(C)Cc1ccc(C(F)(F)F)cc1 | -32.6%
CC(C)CC#Cc1ccc2c(c1)O[C@H](CN(C)S(=O)(=O)c1ccc(F)cc1)[C@H](C)CN([C@@H](C)CO)S2(=O)=O | -5.18%
C[C@@H]1CN([C@H](C)CO)C(=O)c2cc(NS(=O)(=O)c3ccc(F)cc3)ccc2O[C@@H]1CN(C)Cc1ccc(C(F)(F)F)cc1 | -7.17%
O=C(Nc1cccc(F)c1)N1CCCCN2[C@@H](CO)[C@@H](c3ccc(-c4ccncc4)cc3)[C@@H]2C1 | 0.833%
C[C@@H]1CCCCO[C@H](CN(C)C(=O)c2ccccc2)[C@@H](C)CN([C@@H](C)CO)C(=O)c2cc(NC(=O)Nc3ccc(C(F)(F)F)cc3)ccc2O1 | 24.9%
COc1ccc(S(=O)(=O)N2CCCCN3[C@H](C2)[C@H](c2ccc(C#CC(C)C)cc2)[C@@H]3CO)cc1 | 36.5%
C[C@H](CO)N1C[C@H](C)[C@H](CN(C)Cc2ccc3c(c2)OCO3)OCCCC[C@H](C)Oc2ccc(NS(=O)(=O)c3ccc(Cl)cc3)cc2C1=O | -4.51%
C[C@@H]1CCCCO[C@H](CN(C)C(=O)Cc2ccccc2)[C@H](C)CN([C@@H](C)CO)C(=O)c2cc(NC(=O)Nc3ccc(C(F)(F)F)cc3)ccc2O1 | 21.3%
